# Data from PubChem BioAssay (NCATS).
# Results filed as inconclusive are left out. A call without a number means that no potency is given here. Unmarked numbers belong to inactive results. Activity calls are given as the source filed them. Unless noted, calls come from the whole dose curve; as a rule, active = well fitted curve in the direction sought with a large enough effect; inconclusive = small, poorly fitted or top-dose-only effect, or another doubt; inactive = no such curve, though single readings can be large; an effect the other way counts as inactive or inconclusive.
# Experiments:
# [1] = target: Aldehyde dehydrogenase, mitochondrial (Homo sapiens) (UniProt P05091); assay: qHTS for Inhibitors of the Aldehyde Dehydrogenase Family (ALDH2) Confirmatory screens (AID 2061303; active = well fitted inhibition curve with a large enough effect; title and protocol of this record describe different tests; note: nearly all actives have a fitted effect of over 45% in size; note: potency is the fitted concentration of half-maximal effect)
# [2] = qHTS for Inhibitors of the Aldehyde Dehydrogenase Family (ALDH1A2, ALDH1A3, ALDH2, ALDH3A1) (AID 2061307); note: nearly all actives have a fitted effect of over 50% in size; for potency: test system not described further here; potency is the fitted concentration of half-maximal effect
# [3] = target: Aldehyde dehydrogenase, mitochondrial (Homo sapiens) (UniProt P05091); assay: qHTS for Inhibitors of the Aldehyde Dehydrogenase Family (ALDH2) Primary screen (AID 2061308); note: nearly all actives have a fitted effect of over 55% in size; note: potency is the fitted concentration of half-maximal effect
# [4] = target: Aldehyde dehydrogenase 1A1 (Homo sapiens) (UniProt P00352); assay: qHTS for Inhibitors of the Aldehyde Dehydrogenase Family (ALDH1A1) Confirmatory screens (AID 2061316); note: nearly all actives have a fitted effect of over 65% in size; note: potency is the fitted concentration of half-maximal effect
# [5] = target: Retinaldehyde dehydrogenase 3 (Homo sapiens) (UniProt P47895); assay: qHTS for Inhibitors of the Aldehyde Dehydrogenase Family (ALDH1A3) Confirmatory screens (AID 2061311); note: nearly all actives have a fitted effect of over 60% in size; note: potency is the fitted concentration of half-maximal effect
# [6] = target: Retinal dehydrogenase 2 (Homo sapiens) (UniProt O94788); assay: qHTS for Inhibitors of the Aldehyde Dehydrogenase Family (ALDH1A2) Confirmation screens (AID 2061314); note: nearly all actives have a fitted effect of over 65% in size; note: potency is the fitted concentration of half-maximal effect
# [7] = target: Retinaldehyde dehydrogenase 3 (Homo sapiens) (UniProt P47895); assay: qHTS for Inhibitors of the Aldehyde Dehydrogenase Family (ALDH1A3) Primary screen (AID 2061315)
# [8] = BET inhibitor-based combinations targeting novel dependencies in MECOM-rearranged (r) AML: SET-2 cell line (AID 2202231); conditions: SET-2 AML cells viability, CellTiter-Glo luminescence, 48 h; viability: hits give low values, concentration not given here; note: potency is the fitted concentration of half-maximal effect; nearly all actives have a fitted effect of over 35% in size
# How it was run: (§1)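 Luminescent ATP readout (CellTiter-Glo) after 48 hr drug exposure gives viability. Curves span 11 concentrations and are normalized to DMSO and empty wells. Activity is reported as area under the curve and its Z-transform within each cell line.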
# [9] = BET inhibitor-based combinations targeting novel dependencies in MECOM-rearranged (r) AML: UCSD-AML1 cell line (AID 2202235); note: nearly all actives have a fitted effect of over 40% in size; note: potency is the fitted concentration of half-maximal effect
# How it was run: (§2)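 Luminescent ATP readout (CellTiter-Glo, 15 min at room temperature) after 48 hr drug exposure gave viability. Dose-response curves, normalized to DMSO and empty-well controls, were summarized as area under the curve and its mean-centred Z-score.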
# [10] = BET inhibitor-based combinations targeting novel dependencies in MECOM-rearranged (r) AML: AML-191 cell line (AID 2202236; note: potency is the fitted concentration of half-maximal effect; nearly all actives have a fitted effect of over 35% in size)
# How it was run: as §1
# [11] = BET inhibitor-based combinations targeting novel dependencies in MECOM-rearranged (r) AML: AML-194 cell line (AID 2202237; note: nearly all actives have a fitted effect of over 40% in size; note: potency is the fitted concentration of half-maximal effect)
# How it was run: as §1
# [12] = BET inhibitor-based combinations targeting novel dependencies in MECOM-rearranged (r) AML: OCI-AML3 cell line (AID 2202232); conditions: Potency: OCI-AML3 viability; note: potency is the fitted concentration of half-maximal effect; nearly all actives have a fitted effect of over 35% in size
# How it was run: as §1
# [13] = BET inhibitor-based combinations targeting novel dependencies in MECOM-rearranged (r) AML: MV-4-11 cell line (AID 2202233); note: potency is the fitted concentration of half-maximal effect; nearly all actives have a fitted effect of over 45% in size
# How it was run: as §2
# [14] = BET inhibitor-based combinations targeting novel dependencies in MECOM-rearranged (r) AML: HNT-34 cell line (AID 2202234); note: nearly all actives have a fitted effect of over 35% in size; note: potency is the fitted concentration of half-maximal effect
# How it was run: as §2
# [15] = target: Retinaldehyde dehydrogenase 3 (Homo sapiens) (UniProt P47895); assay: qHTS for Inhibitors of the Aldehyde Dehydrogenase Family (ALDH1A3) Validation screen (AID 2061312); note: nearly all actives have a fitted effect of over 45% in size
compound,measurement,setting,value
COc1ccc(-c2cncc(NC(=O)c3cccs3)c2)cc1OC,Potency,[1],inactive
same,Potency,[2],inactive
same,Potency,[3],inactive
same,Potency,[4],inactive
COc1ccc(-n2ccnc(NCc3ccc(Cl)cc3)c2=O)cc1,Potency,[1],14.1 µM (active)
same,Potency,[2],inactive
same,Potency,[5],inactive
same,Potency,[6],inactive
C[C@H](N)C(=O)Nc1cccc(-c2nn3c(=O)cc(N4CCNCC4)nc3s2)c1,Potency,[1],inactive
same,Potency,[2],inactive
same,Potency,[3],inactive
same,Potency,[7],inactive
Cc1cc2c(c(=O)[nH]1)OC(C(O)CC(C)C)O2 (centres undefined),Potency,[1],inactive
same,Potency,[2],inactive
same,Potency,[5],inactive
c1ccc(CN(Cc2ccccc2)Cc2nnc(-c3cc4ccccc4[nH]3)s2)cc1,Potency,[1],4 µM (active)
same,Potency,[2],11.2 µM (active)
same,Potency,[3],inactive
same,Potency,[7],inactive
COc1ccccc1-c1cc(-c2ccccc2OC)c2onc(C)c2n1,Potency,[1],inactive
same,Potency,[2],inactive
same,Potency,[5],25.1 µM (active)
same,Potency,[6],inactive
COc1cccc(Nc2nc(C#N)nc(NC3CCCC3)n2)c1,Potency,[1],inactive
same,Potency,[2],10.1 µM (active)
same,Potency,[3],inactive
same,Potency,[7],inactive
same,Potency,[4],inactive
Cc1nc(C2=NC(c3ccccc3Cl)C3=C(CCCC3=O)N2)cs1 (centres undefined),Potency,[1],inactive
same,Potency,[2],inactive
same,Potency,[3],inactive
same,Potency,[7],inactive
Clc1cccc(-c2ccc(C3Nc4cccc5cccc(c45)N3)o2)c1,Potency,[1],5.04 µM (active)
same,Potency,[2],10.1 µM (active)
same,Potency,[5],1.59 µM (active)
same,Potency,[6],11.3 µM (active)
COc1ccccc1-c1no[n+]([O-])c1C#N,Potency,[1],inactive
same,Potency,[2],3.18 µM (active)
same,Potency,[3],inactive
same,Potency,[7],inactive
same,Potency,[4],inactive
Cc1cc2c(s1)c1cnn(Cc3ccc(-n4cncn4)cc3)c(=O)c1n2C,Potency,[1],25.1 µM (active)
same,Potency,[2],14.1 µM (active)
same,Potency,[3],inactive
same,Potency,[7],inactive
same,Potency,[4],11.3 µM (active)
CCn1cc2nc(SCc3cccc(C)c3)n(CCc3ccccc3)c(=O)c2n1,Potency,[1],28.2 µM (active)
same,Potency,[2],3.98 µM (active)
same,Potency,[5],1.26 µM (active)
same,Potency,[6],3.24 µM (active)
FC(F)(F)c1cnc(N2CCN(C(=S)Nc3cc(Cl)ccn3)CC2)c(Cl)c1,Potency,[1],7.12 µM (active)
same,Potency,[2],5.65 µM (active)
same,Potency,[3],12.6 µM (active)
same,Potency,[7],inactive
same,Potency,[4],2.52 µM (active)
CNC(=O)c1cc(Oc2ccc3nc(N[C@@H]4CCCC[C@H]4O)sc3c2)ccn1,Potency,[1],inactive
same,Potency,[2],10.1 µM (active)
same,Potency,[3],inactive
same,Potency,[7],inactive
same,Potency,[8],20.9 µM (active)
same,Potency,[9],inactive
same,Potency,[10],14.8 µM (active)
same,Potency,[11],inactive
O=C(C1CCN(Cc2ccccc2-c2ccccc2F)CC1)N1CCC(Cc2ccccc2)CC1,Potency,[1],3.16 µM (active)
same,Potency,[2],inactive
same,Potency,[5],inactive
same,Potency,[6],inactive
CC(=O)Nc1sc2c(c1-c1ccc(C(F)(F)F)cc1)CCNC2,Potency,[1],inactive
same,Potency,[2],inactive
same,Potency,[3],inactive
same,Potency,[7],inactive
same,Potency,[4],inactive
CC1CCN(c2ccc(CNC(=O)CC3CCOCC3)cc2)CC1,Potency,[1],inactive
same,Potency,[2],inactive
same,Potency,[5],10 µM (active)
Cc1cc(N[S+](=O)([O-])c2cc3c(cc2Cl)NC(=O)CO3)ccc1Cl,Potency,[1],inactive
same,Potency,[2],inactive
same,Potency,[3],inactive
same,Potency,[7],inactive
same,Potency,[4],inactive
CC(C)N1CCc2c(sc(NC(=O)C(F)(F)F)c2-c2nc3ccccc3s2)C1,Potency,[1],11.3 µM (active)
same,Potency,[2],8.96 µM (active)
same,Potency,[3],31.6 µM (active)
same,Potency,[4],5.65 µM (active)
Cc1ncc(-c2ccnc(Nc3ccc(S(C)(=O)=O)cc3)n2)n1C(C)C,Potency,[1],inactive
same,Potency,[2],11.3 µM (active)
same,Potency,[3],inactive
same,Potency,[7],inactive
same,Potency,[4],inactive
same,Potency,[12],2.35 µM (active)
same,Potency,[13],0.59 µM (active)
same,Potency,[14],1.48 µM (active)
same,Potency,[9],1.32 µM (active)
same,Potency,[10],1.18 µM (active)
same,Potency,[11],1.86 µM (active)
N[C@@H](CC(=O)O)C(=O)Nc1ccc(Cl)cc1C(=O)c1ccc[nH]1,Potency,[1],inactive
same,Potency,[2],inactive
same,Potency,[3],inactive
same,Potency,[7],inactive
same,Potency,[4],inactive
CC(C)(C)OC(=O)N1CCN(c2ccc(NCc3ccc(-c4ccc(C(C)(C)C)cc4)o3)cc2)CC1,Potency,[1],inactive
same,Potency,[2],inactive
same,Potency,[3],inactive
same,Potency,[4],10.1 µM (active)
CCOc1ccc(-c2nc(CSCC(=O)N3CCN(c4cccc(C(F)(F)F)c4)CC3)c(C)o2)cc1,Potency,[1],8.91 µM (active)
same,Potency,[2],7.94 µM (active)
same,Potency,[5],2 µM (active)
CN[C@@H]1[C@H](O[C@H]2[C@H](O[C@@H]3[C@@H](O)[C@H](O)[C@@H](N=C(N)N)[C@H](O)[C@H]3N=C(N)N)O[C@@H](C)[C@]2(O)C=O)O[C@@H](CO)[C@H](O)[C@H]1O,Potency,[1],inactive
same,Potency,[2],inactive
same,Potency,[5],inactive
same,Potency,[15],inactive
same,Potency,[6],inactive
same,Potency,[7],inactive
same,Potency,[4],inactive
same,Potency,[14],inactive
same,Potency,[11],inactive
COc1cccc(CNc2ccc(S(=O)(=O)Nc3ccc(C4CCNCC4)cc3)cc2)c1O,Potency,[1],inactive
same,Potency,[2],inactive
same,Potency,[3],inactive
same,Potency,[7],inactive
Cc1ccc(NC(=O)CN2C(=O)N/C(=C\c3cccn3-c3ccc(P(=O)(O)O)cc3)C2=O)cc1,Potency,[1],inactive
same,Potency,[2],inactive
same,Potency,[3],inactive
same,Potency,[7],inactive
same,Potency,[4],inactive
Cc1ccc(-c2ccc(C=O)cc2)c(C)c1,Potency,[1],4.7 µM (active)
same,Potency,[2],15.8 µM (active)
same,Potency,[5],0.355 µM (active)
same,Potency,[6],12.6 µM (active)
COc1ccc(C2Nc3ccccc3C(=O)N2Cc2ccccc2)cc1COc1cccc(Cl)c1 (centres undefined),Potency,[1],5.01 µM (active)
same,Potency,[2],5.65 µM (active)
same,Potency,[3],inactive
same,Potency,[7],inactive
same,Potency,[4],inactive
